Compounds with a hit are over-represented: about 3.6% of the library has one in this group of screens.
mHTT CaM bind = mutant huntingtin-calmodulin interaction inhibitors – biochemical, AlphaScreen, primary screen | P42858 | AlphaScreen His-mHTT/GST-CaM binding, luminescence | inhibition, % at 15 µM | actives 3.6% (n = 190,000) | AID 1671202, 2021
Pf apPOL inh = Pf-apPOL inhibitors, biochemical, fluorescence | Recombinant Pf-apPOL, molecular beacon fluorescence, 1.5 h | inhibition, % at 10 µM | actives 0.25% (n = 210,000) | AID 1794808, 2022
Each line names hits and unclear results; the compound was inactive in the other large screens. No stated cut-off is given here; in the data, active means inhibition above about 50%; inactive means the rest.

CCCc1cc(C2CCCN2C(=O)c2cc(-c3ccco3)on2)no1 (configuration not stated)	none
O=C(c1ccccc1)N1N=C(c2ccc([N+](=O)[O-])cc2)CC1c1ccccc1 (configuration not stated)	none
Cc1ccc(NC(=O)C(Cc2ccccc2)NS(=O)(=O)c2cccs2)c(Cl)c1 (configuration not stated)	none
Cc1ccc(F)cc1NC(=O)Cn1[nH]c2c(cnc3ccc(F)cc32)c1=O	mHTT CaM bind 94.9
O=C(O)c1ccc([N+](=O)[O-])c2c1NC(C1CC=CCC1)C1CC=CC21 (configuration not stated)	none
COc1cc(/C=C2\Sc3ccccc3C2=O)cc([N+](=O)[O-])c1O	mHTT CaM bind 81
C=CCNC(=O)c1c[nH]c2ccc(S(=O)(=O)N(C)c3ccc(Cl)cc3)cc2c1=O	mHTT CaM bind 53
CC(=O)c1c(Cl)nc2ccc(Cl)cc2c1-c1ccccc1	none
COc1ccccc1C1CC(c2ccccc2O)=NC2(CCN(C(C)C)CC2)N1 (configuration not stated)	mHTT CaM bind 66
COc1ccccc1C(=O)Nc1cccc(-c2nc3ncccc3o2)c1	mHTT CaM bind 58.0
COc1cc(OC)cc(C(=O)N2CCN(C(=O)c3ccc(-c4ccccc4)cc3)CC2)c1	none
Cc1cccc(-c2cc3n(n2)CCCN(C(=O)c2ccncc2)C3)c1	none
Cc1nc2c(C(=O)NCc3ccccc3Cl)c[nH]n2c(=O)c1Cc1ccccc1F	none
O=C(CNS(=O)(=O)c1ccc(Br)s1)N1CCc2ccccc21	none
Cc1cccc(C(=O)Nc2c3c(nn2C(C)(C)C)CS(=O)(=O)C3)c1	none
O=[N+]([O-])c1ccc2nc(SCc3c[nH]c4ccccc34)sc2c1	mHTT CaM bind 58.5
CCOc1ccccc1CNC(=O)c1cc(NC(C)=O)cc2nc(C)ccc12	none
COc1ccc(NC(=O)C2CCCN(C(=O)c3ccc(Cl)cc3)C2)c(OC)c1 (configuration not stated)	none
C=CCc1cccc(C=Nc2ccc(Br)cc2)c1O	none
COCCCNC(=O)c1c(NC(=O)c2ccccc2OC)sc2c1CCCC2	none
Cc1cc(-c2nc(-c3ccc([N+](=O)[O-])o3)no2)no1	none (no result: mHTT CaM bind)
CCOc1ccc(NS(=O)(=O)c2ccc(NS(=O)(=O)c3ccccc3)cc2)cc1	none
N#CC1=C(N)n2c(s/c(=C\c3ccsc3)c2=O)=C(C#N)C1c1ccsc1 (configuration not stated)	mHTT CaM bind 70
Cn1cc(SCc2ccc(C(F)(F)F)cc2)c2ccccc21	none
N=C1S/C(=C\c2ccc(-c3ccc([N+](=O)[O-])cc3)o2)C(=O)N1c1nccs1	none
CCCNC(=O)C1CCN(c2nc3ccc(-c4cccs4)nc3s2)CC1	none
O=C(Nc1nc2c(s1)CCCC2)c1ccc(-n2cccn2)nn1	none
CN1/C(=C/C(=O)c2ccccc2)Sc2ccccc21	none
COc1ccc(C2=NC(C(C)C)NC(c3ccccc3O)C2)cc1OC (configuration not stated)	mHTT CaM bind 78.0
CC(C)CC(NC(=O)C(C)Nc1c2ccccc2nc2ccccc12)C(=O)O (configuration not stated)	mHTT CaM bind 65.0
CC(C)CC1C(=O)N(Cc2cn(Cc3ccco3)nn2)CCS(=O)(=O)N1Cc1ccc(-c2cccc(N(C)C)c2)cc1 (configuration not stated)	mHTT CaM bind 67.7
COc1ccc(N2C(=O)CCC(C(=O)Nc3ccc4c(c3)OCCO4)C2c2ccc(F)cc2)cc1 (configuration not stated)	none
Cc1sc2ccn(C)c(=O)c2c1C(=O)N1CCCCC1	none
Cc1cc2n(n1)CCCN2C(=O)CCC(=O)N1CCN(c2cc(Cl)ccc2C)CC1	mHTT CaM bind 87
CCCSc1nnc2c(n1)OC(c1ccco1)Nc1ccccc1-2 (configuration not stated)	none
O=C(c1nccc2ccccc12)N1CCC2(CC1)NC(=O)N(Cc1cccc(Cl)c1)C2=O	none
O=C(c1cccc(F)c1)N1CCCC(c2ccnc(Nc3ccccc3)n2)C1 (configuration not stated)	none
COc1ccc(-c2cc(C(=O)NN)c3ccc(C)cc3n2)cc1OC	none (no result: mHTT CaM bind)
CC(C)C1C(=O)N(Cc2cn(CCC3OCCCO3)nn2)CCS(=O)(=O)N1Cc1ccc(-c2ccc(Cl)c(Cl)c2)cc1 (configuration not stated)	mHTT CaM bind 73.6
Oc1c(Cl)cc(Cl)cc1CNc1cccc(F)c1	mHTT CaM bind 96
Cc1ccc(-c2ccc(/C=C3\C(=O)NN(c4ccc(F)cc4)C3=O)o2)c([N+](=O)[O-])c1C	none
CC(C)N1C(=O)c2cccnc2Sc2cc(NC(=O)C3CCCC3)ccc21	none
Cc1cc(Br)ccc1NS(=O)(=O)c1cccc2nsnc12	none
CCC(C)NC(=O)c1sc2ncn(CC(=O)Nc3cccc(C(F)(F)F)c3)c(=O)c2c1C (configuration not stated)	mHTT CaM bind 99
O=C(COc1ccccc1Cl)c1ccc(Br)cc1	none
Cc1cccc(CN2CCCn3nc(C(=O)Nc4ccc(F)cc4C)cc3C2=O)c1	Pf apPOL inh 74.0
O=C(O)CCC(=O)N1N=C(c2ccc([N+](=O)[O-])cc2)CC1c1ccc(Br)cc1 (configuration not stated)	none
Cc1ccc(NC(=O)Cc2nc(-c3cccnc3)n[nH]2)cc1	none
CCOc1ccccc1C(=O)NCCSc1c(C)[nH]c2ccccc12	mHTT CaM bind 71.0
NNc1nnc2c(n1)[nH]c1ccc(Br)cc12	mHTT CaM bind 66.7
COc1ccc(C2CN(C(=O)c3cccc(Cl)c3)CC2C(=O)N2CCCC2)cc1 (configuration not stated)	none
Nc1ccnc(=O)[nH]1	Pf apPOL inh 105.3 (no result: mHTT CaM bind)
O=CNC1CCCc2c1[nH]c1ccc(Br)cc21 (configuration not stated)	none
CCN(CC)CC(O)Cn1c(C)c(C)c2ccccc21 (configuration not stated)	none
O=C(Nc1ccc(O)c2c(=O)cc(-c3ccccc3Cl)oc12)c1ccc(Cl)cc1Cl	none
Cc1nc(NC(=O)c2ccc(-n3ccnc3)nn2)sc1C	mHTT CaM bind 90.0
O=C(Cn1c(=O)oc2ccccc21)Nc1nnc(-c2ccco2)o1	none
COc1ccc(S(=O)(=O)NCc2ccc(F)cc2)cc1OC	Pf apPOL inh 67.6
Cc1sc(NC(=O)c2ccco2)c(C(c2cccnc2)N2CCN(c3ccccn3)CC2)c1C (configuration not stated)	mHTT CaM bind 100
CC(=O)c1cccc(NC(=O)COc2cc(C)ccc2C(C)C)c1	none
Cc1cc(Br)ccc1NS(=O)(=O)c1ccc2nc(-c3ccccc3)[nH]c2c1	none
CN(CCc1ccccc1)c1cc2c(c3c1ccn3C)C1CCC2C1 (configuration not stated)	mHTT CaM bind 75
COc1ccc(-n2nc(C(=O)NCC(=O)N(C)Cc3ccccc3)c3ccccc3c2=O)cc1	mHTT CaM bind 66
Cc1ccc2nc3c(C(=O)N4CCN(Cc5ccccc5)CC4)cccn3c(=O)c2c1	mHTT CaM bind 84
Cc1cc(F)ccc1NC(=O)c1cc2n(n1)CCCN(Cc1ccccc1)C2=O	none
O=[N+]([O-])c1ccc(S(=O)(=O)N2CCN(c3ccccn3)CC2)cc1	none
Cc1ccc(Cl)cc1NC(=O)C(C)Cn1cncn1 (configuration not stated)	none
